# Experimental data published in PubChem BioAssay AID1719 (National Center for Advancing Translational Sciences (NCATS), 2009).
# The list shows a part of the results. Results filed as inconclusive are left out. Calls of active or inactive are those of the source.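 How the source made its calls: active means compounds whose electron micrographs showed tau fibrils broken into shorter filaments or fragments, graded high on fibril breakup; inconclusive means micrographs gave an unclear fibril picture; inactive means the rest.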
# Biological target: Microtubule-associated protein tau (Homo sapiens) (UniProt P10636)
# Assay: Transmission Electron Microscopy Assay for Inhibitors of Tau Fibrillization
# Conditions: recombinant tau K18 P301L (four-repeat tau fragment) fibrillization, TEM grading; hits give high values
# From the text: NIH Molecular Libraries Probe Production Network [MLPCN] NIH Chemical Genomics Center [NCGC] MLPCN Grant: X01 MH083262-01 Assay Provider: Carlo Ballatore, University of Pennsylvania NCGC Assay Overview: The microtubule-associated protein tau is an abundant protein in the axons of neurons that stabilizes microtubules. With its ability to modulate microtubule dynamics, tau contributes directly or indirectly, to key structural and regulatory cellular functions. Particularly important is the influence tau exerts on axonal transport, which allows signaling molecules, trophic factors and other essential cellular constituents to travel along the axons. Under pathological conditions, tau becomes sequestered into insoluble aggregates called neurofibrillary tangles. This phenomenon is believed to have pathological consequences by promoting axonal transport deficits that ultimately lead to synaptic dysfunction and neuronal loss. The ability of compounds to block tau fibrillization was visualized using transmission electron microscopy (TEM). Samples from the tau ThT confirmation assay treated with 100 uM compound (AID 1558) were centrifuged and imaged using TEM. […]
# Microtubule-associated protein tau (Homo sapiens), sequence (P10636 561-689 P618L limits assumed): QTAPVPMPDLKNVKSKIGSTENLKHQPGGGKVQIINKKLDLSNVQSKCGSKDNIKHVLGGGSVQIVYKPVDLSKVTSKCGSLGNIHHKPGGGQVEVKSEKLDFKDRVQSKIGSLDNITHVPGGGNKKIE
row,SMILES,"fibril grade (0 = clumped fibrils, 4 = only tiny pieces)"
1,CCN(CC)c1ccc2oc(=O)c(C)nc2c1,4 (active)
